According to PubChem BioAssay (Tox21):
Values joined by “and” are separate entries in the source; they are usually repeats but may differ in a detail not shown here. Equal values may be shown once. Results filed as inconclusive are left out. A structure can be active in one record and inactive in another. Active and inactive are the calls of the source. Unless noted, calls follow the shape of the dose curve; as a rule, active = well fitted curve in the direction sought with a large enough effect in the repeat runs; inconclusive = weak or mixed curves; inactive = no such curve, though single readings can be large; an effect the other way counts as inactive or inconclusive.

Experiments:
[1] = qHTS assay to identify small molecule agonists of the peroxisome proliferator-activated receptor delta (PPARd) signaling pathway - cell viability counter screen (AID 743211); also: nearly all actives have a fitted effect of over 55% in size; also: potency is read from the fitted curve at half-maximal effect
Procedure, shortened: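 qHTS cell viability: PPARd-bla HEK293H; 17 h cpd, 37C; CellTiter-Glo, luminescence at 30 min RT.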

[2] = qHTS assay to identify small molecule agonists of the farnesoid-X-receptor (FXR) signaling pathway - cell viability counter screen (AID 743218); also: nearly all actives have a fitted effect of over 45% in size; also: potency is read from the fitted curve at half-maximal effect
Procedure, shortened: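 Viability counter screen in the same wells: CellTiter-Glo luminescence, 30 min room-temperature incubation, measured after the beta-lactamase read. Cells were GeneBLAzer FXR-UAS-bla HEK 293T, compound-treated 16 h at 37C.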

[3] = qHTS assay to identify small molecule antagonists of the farnesoid-X-receptor (FXR) signaling pathway - cell viability counter screen (AID 743221; active = well fitted cell-killing curve with a large enough effect in the repeat runs, not every such curve was filed as active; also: nearly all actives have a fitted effect of over 50% in size; also: potency is read from the fitted curve at half-maximal effect)
Procedure, shortened: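 After a 5 h settling period, FXR-bla HEK 293T cells receive compound and chenodeoxycholic acid (50 uM final) and incubate 16 h at 37 C; CellTiter-Glo luminescence, read after 30 min at room temperature, reports cell viability.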

[4] = qHTS assay to identify small molecule agonists of the vitamin D receptor (VDR) signaling pathway - cell viability counter screen (AID 743224); also: nearly all actives have a fitted effect of over 50% in size; also: potency is read from the fitted curve at half-maximal effect
Procedure, shortened: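 Counter screen run in the same wells as the VDR-bla reporter assay: CellTiter-Glo luminescence, 30 min at room temperature, after 16 h compound treatment at 37C of cells pre-plated for 4 h.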

[5] = qHTS assay to identify small molecule agonists of the NFkB signaling pathway - cell viability counter screen (AID 1159515; calls by dose curve; also: nearly all actives have a fitted effect of over 55% in size; also: potency is read from the fitted curve at half-maximal effect)
Procedure, shortened: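 Read by CellTiter-Glo luminescence (30 min, room temperature) in the wells also used for the beta-lactamase FRET read. ME-180 NFkB-bla cells at 2,000 per well were plated overnight, then exposed to compound for 5 hr at 37 C.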

[6] = qHTS assay to identify small molecule agonists of the endoplasmic reticulum stress response signaling pathway (AID 1159516; active = well fitted activation curve with a large enough effect in the signal ratio in the repeat runs, not every such curve was filed as active; the % refers to the signal ratio)
Procedure, shortened: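 Ratiometric FRET readout (405 nm excitation; 460 and 530 nm emission) of a beta-lactamase gene driven by the ER stress response element, after 2 hr substrate loading. HeLa ESRE-bla cells were seeded overnight and treated with compounds for only 5 hr at 37 C.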

[7] = qHTS assay to identify small molecule agonists of the endoplasmic reticulum stress response signaling pathway - cell viability counter screen (AID 1159517; calls by dose curve; also: nearly all actives have a fitted effect of over 50% in size; also: potency is read from the fitted curve at half-maximal effect)
Procedure, shortened: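 Cytotoxicity of test compounds toward ESRE-bla HeLa cells was assessed after 5 hr exposure. The luminescent CellTiter-Glo signal was measured 30 min after reagent addition.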

[8] = qHTS assay to identify small molecule antagonists of the retinoid-related orphan receptor gamma (ROR-gamma) signaling pathway - cell viability counter screen (AID 1159520); also: nearly all actives have a fitted effect of over 50% in size; also: potency is read from the fitted curve at half-maximal effect
Procedure, shortened: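 Tet-on ROR gamma CHO cells (1,000/well) were plated 4 hr, given compounds in DMSO for 2 hr at 37 C, then induced with 1 uM final doxycycline for 16 hr. Viability was read as ATP by CellTiter-Glo luminescence after 30 min.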

[9] = qHTS assay to identify small molecule agonists of the AP-1 signaling pathway - cell viability counter screen (AID 1159525; calls by dose curve; also: nearly all actives have a fitted effect of over 55% in size; also: potency is read from the fitted curve at half-maximal effect)
Procedure, shortened: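 Each titration point was normalised to DMSO and tetra n-octyl ammonium bromide controls. The read was Cell Titer Glo luminescence after 30 min at RT, following 5 h compound exposure of ME-180 AP-1-bla cells at 37 °C.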

[10] = qHTS assay to identify small molecule agonists of the AP-1 signaling pathway (AID 1159526; calls by dose curve)
[11] = target: Retinoic acid receptor RXR-alpha (Homo sapiens) (UniProt P19793); assay: qHTS assay to identify small molecule agonists of the RXR signaling pathway (AID 1159527; calls by dose curve; also: nearly all actives have a fitted effect of over 35% in size)
Procedure, shortened: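 16 hr incubation of compound-treated RXR-alpha-UAS-bla HEK 293T cells (2% charcoal-stripped FBS, 37 C) preceded a 2 hr room-temperature LiveBLAzer FRET substrate step and blue/green fluorescence measurement.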

[12] = target: Vitamin D3 receptor (Homo sapiens) (UniProt P11473); assay: qHTS assay to identify small molecule antagonists of the vitamin D receptor (VDR) signaling pathway (AID 743223; active = well fitted inhibition curve with a large enough effect in the signal ratio in the repeat runs, not every such curve was filed as active; the % refers to the signal ratio; also: potency is read from the fitted curve at half-maximal effect)
Procedure, shortened: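 Reporter line VDR-bla; stimulus 1alpha,25-(OH)2 vitamin D3, 3 nM final; compound co-addition, 16 h 37C/5% CO2; LiveBLAzer B/G substrate 2 h RT; fluorescence intensity.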

[13] = qHTS assay to identify small molecule antagonists of the vitamin D receptor (VDR) signaling pathway - cell viability counter screen (AID 743225); also: nearly all actives have a fitted effect of over 50% in size; also: potency is read from the fitted curve at half-maximal effect
Procedure, shortened: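 Parallel cytotoxicity test: VDR-UAS-bla HEK 293T, 3 nM (final) 1-alpha,25-dihydroxyvitamin D3 with test compound, 16 h, 37C. Endpoint is CellTiter-Glo luminescence in the same wells.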

[14] = target: Nuclear receptor ROR-gamma (Homo sapiens) (UniProt P51449); assay: qHTS assay to identify small molecule antagonists of the retinoid-related orphan receptor gamma (ROR-gamma) signaling pathway (AID 1159521; also: nearly all actives have a fitted effect of over 50% in size; also: potency is read from the fitted curve at half-maximal effect)
Procedure, shortened: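 Decreased RORE-driven luciferase luminescence indicates antagonism. Tet-on RORγ CHO cells received compound, then 1 uM final doxycycline 2 h later; signal read after 16 h incubation.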

[15] = target: Peroxisome proliferator-activated receptor delta (Homo sapiens) (UniProt Q03181); assay: qHTS assay to identify small molecule agonists of the peroxisome proliferator-activated receptor delta (PPARd) signaling pathway (AID 743212; calls by dose curve;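 also: HEK293H cells with PPARd UAS beta-lactamase reporter GeneBLAzer system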)
Procedure, shortened: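 Beta-lactamase reporter read by fluorescence (LiveBLAzer B/G FRET, 2 h, room temperature). Test agents, in DMSO, incubated at 37 C with PPARd-bla HEK293H cells.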

[16] = target: Peroxisome proliferator-activated receptor delta (Homo sapiens) (UniProt Q03181); assay: qHTS assay to identify small molecule antagonists of the peroxisome proliferator-activated receptor delta (PPARd) signaling pathway (AID 743215; active = well fitted inhibition curve with a large enough effect in the signal ratio in the repeat runs, not every such curve was filed as active; the % refers to the signal ratio;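 also: cells stimulated with agonist L165041 at 300 nM final during compound exposure; series mostly up to about 62 µM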)
Procedure, shortened: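 Agonist L165041 (300 nM final) added with compound to PPARd-bla HEK293H UAS-bla reporter cells; 17 h incubation at 37 C. Read-out: LiveBLAzer FRET substrate, 2 h at room temperature, fluorescence intensity.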

[17] = target: Bile acid receptor (Homo sapiens) (UniProt Q96RI1); assay: qHTS assay to identify small molecule agonists of the farnesoid-X-receptor (FXR) signaling pathway (AID 743220; active = well fitted activation curve with a large enough effect in the signal ratio in the repeat runs, not every such curve was filed as active; the % refers to the signal ratio)
Procedure, shortened: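 FXR-UAS-bla HEK 293T cells carrying a UAS-driven beta-lactamase reporter were plated for 5 h at 37C/5% CO2, then exposed to DMSO-dissolved Tox21 10K compounds for 16 h at 37C. A LiveBLAzer B/G FRET substrate was loaded for 2 h at room temperature before fluorescence reading.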

[18] = qHTS assay to identify small molecule antagonists of the peroxisome proliferator-activated receptor delta (PPARd) signaling pathway - cell viability counter screen (AID 743213); also: nearly all actives have a fitted effect of over 50% in size; also: potency is read from the fitted curve at half-maximal effect
Procedure, shortened: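 HEK293H cells with the PPARd UAS-bla reporter, co-treated 17 h at 37 C with compounds and L165041 (300 nM final), were lysed with CellTiter-Glo. Luminescence indicated viable cell content.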

[19] = target: Vitamin D3 receptor (Homo sapiens) (UniProt P11473); assay: qHTS assay to identify small molecule agonists of the vitamin D receptor (VDR) signaling pathway (AID 743222; calls by dose curve)
Procedure, shortened: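 Agonist mode, beta-lactamase reporter: fluorescence from LiveBLAzer B/G FRET substrate (2 h, room temperature) read after 16 h compound treatment at 37 C of VDR-bla cells, which were pre-incubated 4 h after seeding.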

[20] = target: Bile acid receptor (Homo sapiens) (UniProt Q96RI1); assay: qHTS assay to identify small molecule antagonists of the farnesoid-X-receptor (FXR) signaling pathway (AID 743217; active = well fitted inhibition curve with a large enough effect in the signal ratio in the repeat runs, not every such curve was filed as active; the % refers to the signal ratio)
Procedure, shortened: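 Antagonist mode: chenodeoxycholic acid at 50 uM final stimulates a UAS-driven beta-lactamase reporter in HEK 293T FXR-bla cells during 16 h, 37C compound exposure. Read-out is FRET substrate fluorescence after 2 h at room temperature.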

Measured: Potency

Chain of Bile acid receptor (Homo sapiens) (Q96RI1 whole entry, looked up): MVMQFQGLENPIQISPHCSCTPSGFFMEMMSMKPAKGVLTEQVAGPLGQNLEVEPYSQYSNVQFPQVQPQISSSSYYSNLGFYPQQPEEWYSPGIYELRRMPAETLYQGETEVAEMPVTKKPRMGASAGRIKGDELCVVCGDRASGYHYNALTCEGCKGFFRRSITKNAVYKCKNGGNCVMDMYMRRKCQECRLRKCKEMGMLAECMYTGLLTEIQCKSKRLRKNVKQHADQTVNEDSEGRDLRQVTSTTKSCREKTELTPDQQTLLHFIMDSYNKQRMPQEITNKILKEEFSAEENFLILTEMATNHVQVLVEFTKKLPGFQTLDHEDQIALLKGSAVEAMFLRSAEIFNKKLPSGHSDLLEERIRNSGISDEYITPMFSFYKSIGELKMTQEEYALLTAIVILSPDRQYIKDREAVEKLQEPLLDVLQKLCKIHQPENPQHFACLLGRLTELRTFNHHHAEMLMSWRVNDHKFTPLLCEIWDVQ
Chain of Retinoic acid receptor RXR-alpha (Homo sapiens) (P19793 whole entry, looked up): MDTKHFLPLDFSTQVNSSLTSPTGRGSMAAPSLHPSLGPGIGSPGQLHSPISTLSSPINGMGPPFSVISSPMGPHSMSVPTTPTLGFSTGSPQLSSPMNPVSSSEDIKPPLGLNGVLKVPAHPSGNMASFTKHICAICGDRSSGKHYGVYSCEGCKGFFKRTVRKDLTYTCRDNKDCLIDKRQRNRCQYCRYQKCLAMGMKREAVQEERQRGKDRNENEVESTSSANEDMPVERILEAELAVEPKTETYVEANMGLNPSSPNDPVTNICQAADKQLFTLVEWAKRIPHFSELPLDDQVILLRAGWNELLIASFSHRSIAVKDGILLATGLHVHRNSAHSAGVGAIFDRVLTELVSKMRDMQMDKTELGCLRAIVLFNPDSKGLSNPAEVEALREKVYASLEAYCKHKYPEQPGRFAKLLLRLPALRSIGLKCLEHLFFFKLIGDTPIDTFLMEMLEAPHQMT
Chain of Peroxisome proliferator-activated receptor delta (Homo sapiens) (Q03181 whole entry, looked up): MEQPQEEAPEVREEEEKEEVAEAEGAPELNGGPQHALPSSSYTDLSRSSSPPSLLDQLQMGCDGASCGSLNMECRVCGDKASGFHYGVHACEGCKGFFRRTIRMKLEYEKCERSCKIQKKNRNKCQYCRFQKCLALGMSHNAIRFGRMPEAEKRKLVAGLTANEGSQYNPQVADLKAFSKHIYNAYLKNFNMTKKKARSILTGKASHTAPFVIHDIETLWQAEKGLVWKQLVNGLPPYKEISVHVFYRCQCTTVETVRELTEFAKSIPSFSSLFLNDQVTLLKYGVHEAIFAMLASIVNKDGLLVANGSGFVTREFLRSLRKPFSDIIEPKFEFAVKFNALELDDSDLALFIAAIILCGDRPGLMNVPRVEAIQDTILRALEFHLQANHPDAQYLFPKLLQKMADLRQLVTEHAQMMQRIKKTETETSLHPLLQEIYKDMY
Chain of Vitamin D3 receptor (Homo sapiens) (P11473 whole entry, looked up): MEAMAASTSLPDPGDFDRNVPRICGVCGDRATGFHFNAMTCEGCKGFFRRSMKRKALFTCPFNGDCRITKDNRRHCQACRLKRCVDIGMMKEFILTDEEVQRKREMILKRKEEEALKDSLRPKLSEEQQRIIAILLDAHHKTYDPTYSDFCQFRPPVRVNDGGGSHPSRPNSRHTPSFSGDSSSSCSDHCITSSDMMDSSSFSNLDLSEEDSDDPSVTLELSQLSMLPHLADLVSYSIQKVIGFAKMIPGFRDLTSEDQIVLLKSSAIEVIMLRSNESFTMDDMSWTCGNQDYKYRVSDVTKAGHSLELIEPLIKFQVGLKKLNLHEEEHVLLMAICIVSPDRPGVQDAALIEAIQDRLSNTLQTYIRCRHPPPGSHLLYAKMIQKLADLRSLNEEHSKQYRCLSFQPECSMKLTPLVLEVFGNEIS

CCOP(=O)(O)OCC (tested in a mixture with another compound)
inactive and 24.3 µM (active): [7]
inactive and 43.3 µM (active): [2]
inactive and 54 µM (active): [8]
inactive and 54.5 µM (active): [5]
inactive and 17.2 µM (active): [4]
inactive and 21.7 µM (active): [1]
inactive and 48.6 µM (active): [3] | [9]
inactive: [6] | [10] | [11]

O=C(O)CF
not listed: [9] | [15] | [16] | [17] | [18] | [19] | [20]
inactive: all other assays above

CC1(C)C(C(=O)OC(C#N)c2cccc(Oc3ccccc3)c2)C1(C)C (configuration not stated)
active: [14] 48.9 µM
not listed: [9] | [11] | [18] | [19] | [20]
inactive: all other assays above

CC(C)(c1ccccc1)c1ccc(O)c(C(C)(C)c2ccccc2)c1
active: [1] 21.7 µM and 19.5 µM | [2] 54.9 µM | [12] 43.6 µM | [4] 19.3 µM and 15.5 µM | [13] 30.6 µM and 17.4 µM | [5] 21.7 µM and 21.9 µM | [7] 27.3 µM and 27.5 µM | [8] 48.1 µM and 30.6 µM | [14] 19.2 µM and 27.3 µM

[Cl-].[Cl-].[Cl-].[Fe+3]
not listed: [2] | [12] | [14] | [15] | [16] | [17] | [19] | [20]
inactive: all other assays above

O=C1C(Cl)=C(Cl)C(=O)c2ccccc21
inactive and 49 µM (active): [3]
inactive: [15]
active: [1] 19.6 µM and 13.8 µM | [18] 9.8 µM and 6.17 µM | [2] 49 µM | [4] 4.38 µM and 9.77 µM | [13] 6.94 µM and 12.3 µM | [5] 21.9 µM and 12.3 µM | [7] 19.6 µM and 49 µM | [8] 5.46 µM and 5.45 µM | [14] 4.87 µM and 12.2 µM | [9] 11 µM and 19.5 µM

CC(C)=CC1C(C(=O)OCN2C(=O)C3=C(CCCC3)C2=O)C1(C)C (configuration not stated)
inactive: [1] | [2] | [3] | [19] | [12] | [4] | [13] | [5] | [6] | [7] | [8]

CC(C)(c1ccc(OCC2CO2)cc1)c1ccc(OCC2CO2)cc1 (configuration not stated)
active: [1] 34.7 µM
not listed: [9] | [11] | [12] | [15] | [17] | [19] | [20]
inactive: all other assays above

CC(C)(c1ccccc1)c1ccc(O)cc1
active: [1] 54.5 µM | [5] 43.3 µM and 54.9 µM | [14] 60.6 µM
not listed: [7] | [8] | [9] | [10] | [11] | [13] | [16]
inactive: all other assays above

COc1ccc(O)c(C(C)(C)C)c1
not listed: [14] | [15] | [16]
inactive: all other assays above

O=[N+]([O-])/N=C1\NCCN1Cc1ccc(Cl)nc1
not listed: [9] | [15] | [16] | [18] | [19]
inactive: all other assays above

O=[N+]([O-])c1ccc(Cl)c([N+](=O)[O-])c1
active: [1] 19.8 µM and 19.5 µM | [18] 24.9 µM and 19.5 µM | [12] 22.2 µM and 21.9 µM | [4] 14 µM and 17.4 µM | [13] 19.8 µM and 19.5 µM | [5] 49.7 µM and 54.9 µM | [7] 22.2 µM and 49 µM | [8] 49.3 µM and 21.7 µM | [14] 6.21 µM and 6.86 µM | [9] 35.2 µM and 34.7 µM

C[C@]12CCC(=O)C=C1CC[C@@H]1[C@@H]2CC[C@@]2(C)[C@H]1CC[C@]2(C)O
active: [14] 15.5 µM and 26.6 µM
inactive: [1] | [15] | [3] | [4] | [13] | [5] | [6] | [7] | [8] | [10]

CN(C)c1ccccc1
not listed: [14] | [15] | [16]
inactive: all other assays above

CC(C)Nc1ccc(Nc2ccccc2)cc1
inactive: [15] | [2] | [17] | [3] | [5] | [6] | [7]
active: [18] 43.6 µM | [4] 43.5 µM and 43.6 µM | [13] 43.6 µM | [14] 38.4 µM and 54.5 µM

CCC[CH2][Sn]([Cl])([CH2]CCC)[CH2]CCC
active: [1] 551 nM and 1.23 µM | [2] 873 nM and 1.23 µM | [3] 1.95 µM and 2.45 µM | [4] 437 nM and 1.23 µM | [13] 618 nM and 3.47 µM | [5] 1.1 µM and 1.95 µM | [7] 1.74 µM and 3.09 µM | [8] 1.54 µM and 1.72 µM | [14] 194 nM and 686 nM

COP(=S)(OC)Oc1ccc(S(=O)(=O)N(C)C)cc1
not listed: [9] | [15] | [16] | [17] | [20]
inactive: all other assays above

CCCCC(C#N)(Cn1cncn1)c1ccc(Cl)cc1 (configuration not stated)
not listed: [2] | [11] | [12] | [14] | [17] | [19] | [20]
inactive: all other assays above

CC(C)(O)C#N
not listed: [2] | [9] | [15] | [16] | [18] | [19]
inactive: all other assays above

NN=C(N)N
not listed: [12] | [14] | [15] | [16] | [17] | [19] | [20]
inactive: all other assays above

COP(=S)(OC)SCn1nnc2ccccc2c1=O
not listed: [2] | [9] | [10] | [11] | [16] | [17] | [19] | [20]
inactive: all other assays above

CCOP(=S)(OCC)OP(=S)(OCC)OCC
not listed: [2] | [9] | [11] | [12] | [19] | [20]
inactive: all other assays above

Cl
inactive: [1] | [2] | [3] | [4] | [13] | [5] | [6] | [7] | [8] | [10] | [11]

CCOC(=O)c1ccccc1N
not listed: [9] | [11] | [18] | [19]
inactive: all other assays above
